# Reference: PubChem BioAssay (NCATS)
# Several values for one entry are separate records, joined by “and”; a condition that tells them apart may be missing. Equal values may be shown once. Records with an inconclusive call do not appear. A call without a number means that no potency is given here. More than one record can exist for a structure, and the calls need not agree. Activity calls are given as the source filed them. Calls come from the whole dose curve; as a rule, active = well fitted inhibition curve with a large enough effect; inconclusive = small, poorly fitted or top-dose-only effect; inactive = flat fitted curve, though single readings scatter.
# Tests used:
# [1] = target: Glutathione peroxidase 1 (Homo sapiens) (UniProt P07203); assay: Primary qHTS Assay for Inhibitors of Recombinant Selenoprotein Glutathione Peroxidase 1 (GPX1) (AID 1845191); conditions: recombinant GPX1, GR-coupled NADPH fluorescence, 15 min; series mostly up to 48.8 µM
# Summary of the method: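 GR-coupled assay: compounds preincubated 30 min at room temperature with GPX1, then reaction started with CHP; final 10 nM GPX1, 1 mM GSH, 0.5 mM CHP, 0.5 mM NADPH, 100 nM GR, 0.01% BSA, pH 7.5 Tris buffer. NADPH fluorescence (340/450 nm) read at 0 and 15 min.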
# [2] = target: Phospholipid hydroperoxide glutathione peroxidase GPX4 (Homo sapiens) (UniProt P36969); assay: Primary qHTS Assay for Inhibitors of Recombinant Selenoprotein Glutathione Peroxidase 4 (GPX4) (AID 1845192); conditions: recombinant GPX4, GR-coupled NADPH fluorescence, 15 min; series mostly up to 50 µM
# Summary of the method: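 GR-coupled assay: recombinant GPX4 preincubated 30 min with compound at room temperature; final 200 nM GPX4, 1 mM GSH, 0.5 mM cumene hydroperoxide, 0.5 mM NADPH, 100 nM GR, 0.01% BSA, pH 7.5 Tris. NADPH fluorescence (340/450 nm) read at 0 and 15 min.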
# Note: nearly all actives have a fitted effect of over 65% in size.
# Potency is the fitted concentration of half-maximal effect.
# Sequence of Phospholipid hydroperoxide glutathione peroxidase GPX4 (Homo sapiens) (P36969 whole entry, looked up): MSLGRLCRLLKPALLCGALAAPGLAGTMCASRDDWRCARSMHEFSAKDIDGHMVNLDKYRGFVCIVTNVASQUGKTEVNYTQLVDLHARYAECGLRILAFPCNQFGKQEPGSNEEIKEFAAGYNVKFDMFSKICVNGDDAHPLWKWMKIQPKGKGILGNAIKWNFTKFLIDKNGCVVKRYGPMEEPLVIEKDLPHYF
# Sequence of Glutathione peroxidase 1 (Homo sapiens) (P07203 whole entry, looked up): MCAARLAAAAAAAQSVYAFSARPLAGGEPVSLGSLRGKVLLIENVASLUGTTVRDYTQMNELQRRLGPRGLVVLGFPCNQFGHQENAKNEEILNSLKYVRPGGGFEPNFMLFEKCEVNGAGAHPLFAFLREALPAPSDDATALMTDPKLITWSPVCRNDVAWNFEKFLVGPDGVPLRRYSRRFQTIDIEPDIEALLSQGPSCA
structure (smiles),measurement,setting,value
CCCCC[C@H](O)/C=C/[C@H]1[C@H](O)CC(=O)[C@@H]1CCCCCCC(=O)O,Potency,[1],inactive
same,Potency,[2],inactive
NC(=S)NS(=O)(=O)c1ccc(N)cc1,Potency,[1],inactive
same,Potency,[2],inactive
O=C(Nc1ccc(O)cc1)c1ccccc1O,Potency,[1],inactive
same,Potency,[2],inactive
CC(C)(C)c1ccc2c(S(=O)(=O)O)c(C(C)(C)C)ccc2c1,Potency,[1],inactive
same,Potency,[2],12.6 µM (active)
CC(C)(C)NCC(O)c1ccc(O)c(CO)n1 (stereo not drawn),Potency,[1],inactive
same,Potency,[2],12.6 µM (active)
O=C1CCC(=O)N1CO,Potency,[1],inactive
same,Potency,[2],inactive
COc1ccc([C@@H]2CC(=O)c3c(O)cc(O[C@@H]4O[C@H](CO[C@@H]5O[C@@H](C)[C@H](O)[C@@H](O)[C@H]5O)[C@@H](O)[C@H](O)[C@H]4O)cc3O2)cc1O,Potency,[1],inactive
same,Potency,[2],inactive
CCOC(=O)Oc1c(OC)cc(C(=O)O[C@@H]2C[C@@H]3CN4CCc5c([nH]c6cc(OC)ccc56)[C@H]4C[C@@H]3[C@H](C(=O)OC)[C@H]2OC)cc1OC,Potency,[1],inactive
same,Potency,[2],15.8 µM (active)
COc1ccc(-c2noc(CC(=O)O)c2-c2ccc(OC)cc2)cc1,Potency,[1],inactive
same,Potency,[2],inactive
CNCC(O)c1ccc(OC(=O)C(C)(C)C)c(OC(=O)C(C)(C)C)c1 (stereo not drawn),Potency,[1],inactive
same,Potency,[2],inactive
O=[N+]([O-])c1c(Cl)cccc1-c1c[nH]cc1Cl,Potency,[1],inactive
same,Potency,[2],inactive
CC(C)(C)C(=O)OCC(=O)[C@H]1CC[C@H]2[C@@H]3CCC4=CC(=O)CC[C@]4(C)[C@H]3CC[C@]12C,Potency,[1],inactive
same,Potency,[2],inactive
CNC(=O)C[C@@H](N)C(=O)N[C@@H](C(=O)N[C@@H]1C(=O)N2[C@@H]1SC(C)(C)[C@@H]2C(=O)O)c1ccc(O)cc1,Potency,[1],inactive
same,Potency,[2],inactive
N=C(N)c1ccc(/C=C/c2ccc(C(=N)N)cc2O)cc1,Potency,[1],inactive
same,Potency,[2],inactive
C=CC[C@@H]1/C=C(\C)C[C@H](C)C[C@H](OC)[C@H]2O[C@@](O)(C(=O)C(=O)N3CCCC[C@H]3C(=O)O[C@H](/C(C)=C/[C@@H]3CC[C@@H](O)[C@H](OC)C3)[C@H](C)[C@@H](O)CC1=O)[C@H](C)C[C@@H]2OC,Potency,[1],inactive and 2.55 µM (active)
same,Potency,[2],inactive and 2.82 µM (active)
C=CC[N+]1([C@H]2C[C@H]3[C@@H]4CC[C@H]5C[C@H](O)[C@@H](N6CCOCC6)C[C@]5(C)[C@H]4CC[C@]3(C)[C@H]2OC(C)=O)CCCC1,Potency,[1],inactive
same,Potency,[2],inactive
CCOC(=O)c1c[nH]c2cc(OCC(C)C)c(OCC(C)C)cc2c1=O,Potency,[1],inactive
same,Potency,[2],inactive
COc1ccc2c(c1)OC(C)(C)C(c1ccccc1)C2c1ccc(OCCN2CCCC2)cc1 (stereo not drawn),Potency,[1],inactive
same,Potency,[2],inactive
CN(C)c1ccc(C(=C2C=CC(=[N+](C)C)C=C2)c2c(O)c(S(=O)(=O)[O-])cc3cc(S(=O)(=O)O)ccc23)cc1,Potency,[1],inactive
same,Potency,[2],inactive
CC(O)[C@H]1CC[C@H]2[C@@H]3CC[C@@H]4C[C@@H](O)CC[C@]4(C)[C@H]3CC[C@]12C (stereo partly drawn),Potency,[1],inactive
same,Potency,[2],inactive
CC1=C(/C=C/C(C)=C/C=C/C(C)=C/C=C/C=C(C)/C=C/C=C(C)/C=C/C2=C(C)C[C@@H](O)CC2(C)C)C(C)(C)C[C@H](O)C1,Potency,[1],inactive
same,Potency,[2],inactive
NCCCC[C@H](N)C(=O)O,outcome,[1],inactive [at 0.4 µM]
same,outcome,[2],inactive [at 0.409 µM]
CC1CCCCN1CCCOC(=O)c1ccccc1 (stereo not drawn),Potency,[1],inactive
same,Potency,[2],inactive
Cc1c(C)c2c(c(C)c1OC(=O)CCC(=O)O)CC[C@@](C)(CCC[C@H](C)CCC[C@H](C)CCCC(C)C)O2,Potency,[1],inactive
same,Potency,[2],inactive
C[C@@H](O)[C@H]1C(=O)N2C(C(=O)[O-])=C(SC3Cn4cnc[n+]4C3)[C@H](C)[C@H]12 (stereo partly drawn),"activity, negative = inhibition",[1],-13.7% [at 9.52 µM] (inactive)
same,"activity change, negative = inhibition",[2],-27.3% [at 9.73 µM] (inactive)
COc1ccc2c(c1)N(C[C@H](C)CN(C)C)c1ccccc1S2,Potency,[1],inactive
same,Potency,[2],inactive
CO[C@@]1(NC(=O)C2SC(=C(C(N)=O)C(=O)O)S2)C(=O)N2C(C(=O)O)=C(CSc3nnnn3C)CS[C@@H]21 (stereo partly drawn),Potency,[1],10.1 µM (active)
same,Potency,[2],17.8 µM (active)
CC(=O)NCCCS(=O)(=O)O,Potency,[1],inactive
same,Potency,[2],inactive
NC(N)=NCC1COC2(CCCCC2)O1 (stereo not drawn),Potency,[1],inactive
same,Potency,[2],inactive
CC(C)CCCC(C)NC(C)C (stereo not drawn),Potency,[1],inactive
same,Potency,[2],inactive
CC(CC=O)CCCC(C)(C)O (stereo not drawn),Potency,[1],inactive
same,Potency,[2],inactive
O=C(O)c1ccc(NC(=O)[C@H](Cc2ccc(O)cc2)NC(=O)c2ccccc2)cc1,Potency,[1],inactive
same,Potency,[2],inactive
Cc1c(O)c(=O)ccn1C,Potency,[1],inactive
same,Potency,[2],inactive
Cc1ncc(C[n+]2csc(CCOP(=O)(O)OP(=O)(O)O)c2C)c(N)n1,"activity, negative = inhibition",[1],-4.18% [at 0.4 µM] (inactive)
same,"activity change, negative = inhibition",[2],-9.41% [at 0.409 µM] (inactive)
OCCN1CCN(CC/C=C2/c3ccccc3Sc3ccc(Cl)cc32)CC1,Potency,[1],inactive
same,Potency,[2],inactive
Cc1ccc(S(=O)(=O)O)cc1C,Potency,[1],inactive
same,Potency,[2],inactive
C[C@@H]1C[C@H]2[C@@H]3C[C@H](F)C4=CC(=O)C=C[C@]4(C)[C@@]3(Cl)[C@@H](O)C[C@]2(C)[C@H]1C(=O)COC(=O)C(C)(C)C,Potency,[1],inactive
same,Potency,[2],inactive
COC(=O)CCC[N+](C)(C)C,Potency,[1],inactive
same,Potency,[2],inactive
Nc1nc2c(c(=O)[nH]1)N(C=O)C(CNc1ccc(C(=O)N[C@@H](CCC(=O)O)C(=O)O)cc1)CN2 (stereo partly drawn),"activity, negative = inhibition",[1],-12.1% [at 0.4 µM] (inactive)
same,"activity change, negative = inhibition",[2],-4.6% [at 0.409 µM] (inactive)
CCC(C(=O)NC(N)=O)c1ccccc1 (stereo not drawn),Potency,[1],inactive
same,Potency,[2],inactive
NC(=O)[C@@H]1C[C@]2(NC(=O)NC2=O)c2cc(F)ccc2O1,Potency,[1],inactive
same,Potency,[2],inactive
Nc1nc(=O)n([C@@H]2CS[C@H](CO)O2)cc1F,Potency,[1],inactive
same,Potency,[2],inactive
CC(=O)N=c1sc(S(N)(=O)=O)nn1C,Potency,[1],inactive
same,Potency,[2],inactive
CCCC(=O)Nc1c(I)cc(I)c(CC(CC)C(=O)O)c1I (stereo not drawn),Potency,[1],inactive
same,Potency,[2],inactive
C(=C\c1ccncc1)/c1ccccc1,Potency,[1],inactive
same,Potency,[2],inactive
OCCCNc1ccccc1,Potency,[1],inactive
same,Potency,[2],inactive
CNC(=O)[C@H](Cc1c[nH]c2ccccc12)NC(=O)[C@@H](CC(=O)NO)CC(C)C,Potency,[1],inactive
same,Potency,[2],inactive
CO/N=C(\C(=O)N[C@@H]1C(=O)N2C(C(=O)O)=C(C[N+]3(C)CCCC3)CS[C@H]12)c1csc(N)n1,Potency,[1],11.4 µM (active)
same,Potency,[2],17.8 µM (active)
CCCCCCCCCCCCCCCCCCCCCC(=O)Nc1ccn([C@@H]2O[C@H](CO)[C@@H](O)[C@@H]2O)c(=O)n1,Potency,[1],inactive
same,Potency,[2],inactive
C=C1CC[C@H](O)CC1=C/C=C1\CCC[C@]2(C)[C@@H]([C@H](C)CCCC(C)(C)O)CC[C@@H]12,Potency,[1],inactive
same,Potency,[2],14.1 µM (active)
NC[C@H]1O[C@H](O[C@H]2[C@H](O)[C@@H](O[C@H]3O[C@H](CO)[C@@H](O)[C@H](N)[C@H]3O)[C@H](N)C[C@@H]2N)[C@H](O)[C@@H](O)[C@@H]1O,outcome,[1],inactive [at 4.49 µM]
same,outcome,[2],inactive [at 4.52 µM]
OCc1ccccc1,Potency,[1],inactive
same,Potency,[2],inactive
CCCCC(=O)O[C@H]1CC[C@H]2[C@@H]3CCc4cc(O)ccc4[C@H]3CC[C@]12C,Potency,[1],inactive
same,Potency,[2],inactive
OC[C@@H](O)C(O)[C@H](O)CO,Potency,[1],inactive
same,Potency,[2],inactive
CN1C(=O)OC(C)(C)C1=O,Potency,[1],inactive
same,Potency,[2],inactive
COC(=O)c1ccccc1O,Potency,[1],inactive
same,Potency,[2],inactive
OC[C@H]1O[C@@](CO)(O[C@H]2O[C@H](CO)[C@@H](O)[C@H](O)[C@H]2O)[C@@H](O)[C@@H]1O,Potency,[1],inactive
same,Potency,[2],inactive
CCCCC(CC)CCC(CC(C)C)OS(=O)(=O)O (stereo not drawn),Potency,[1],inactive
same,Potency,[2],10 µM (active)
CC[C@H]1OC(=O)[C@H](C)[C@@H](O[C@H]2C[C@@](C)(OC)[C@@H](O)[C@H](C)O2)[C@H](C)[C@@H](O[C@@H]2O[C@H](C)C[C@H](N(C)C)[C@H]2O)[C@](C)(O)C[C@@H](C)CN(C)[C@H](C)[C@@H](O)[C@]1(C)O,Potency,[1],inactive
same,Potency,[2],inactive
Cc1cccc(C)c1NC(=O)C1CCCCN1C (stereo not drawn),Potency,[1],inactive
same,Potency,[2],inactive
N#Cc1ccc2c(c1)N(CCCN1CCC(O)CC1)c1ccccc1S2,Potency,[1],inactive
same,Potency,[2],inactive
CCCC(CCC)C(=O)OC1C[C@H]2CC[C@@H](C1)[N+]2(C)C (stereo partly drawn),Potency,[1],inactive
same,Potency,[2],inactive
CN[C@@H]1[C@@H](O)[C@@H](O[C@@H]2[C@@H](O)[C@H](O[C@H]3O[C@H](CN)[C@@H](O)[C@H](O)[C@H]3O)[C@@H](N)C[C@H]2NC(=O)C(O)CN)OC[C@]1(C)O (stereo partly drawn),Potency,[1],inactive
same,Potency,[2],inactive
Nc1ccc(N=Nc2ccccc2)c(N)n1,Potency,[1],inactive
same,Potency,[2],inactive
CCC[C@@H]1C[C@@H](C(=O)N[C@@H]([C@H]2O[C@H](SC)[C@H](O)[C@@H](O)[C@H]2O)[C@H](C)Cl)N(C)C1,Potency,[1],inactive
same,Potency,[2],inactive
O=C(CCCN1CCC(C(=O)c2ccc(F)cc2)CC1)c1ccc(F)cc1,Potency,[1],inactive
same,Potency,[2],inactive
C=C[C@]1(C)C[C@@H](OC(=O)CSCCN(CC)CC)[C@]2(C)[C@H](C)CC[C@]3(CCC(=O)[C@H]32)[C@@H](C)[C@@H]1O,Potency,[1],inactive
same,Potency,[2],inactive
CC(=O)Nc1c(I)c(C(=O)O)c(I)c(N(C)C(C)=O)c1I,Potency,[1],inactive
same,Potency,[2],inactive
CCN1C(=O)NC(c2ccccc2)C1=O (stereo not drawn),Potency,[1],inactive
same,Potency,[2],inactive
NC[C@H]1O[C@H](O[C@H]2[C@H](O)[C@@H](O[C@H]3O[C@H](CO)[C@@H](O)[C@H](N)[C@H]3O)[C@H](N)C[C@@H]2N)[C@H](N)C[C@@H]1O,Potency,[1],inactive
same,Potency,[2],inactive
CC(C)c1nc(N(C)S(C)(=O)=O)nc(-c2ccc(F)cc2)c1/C=C/C(O)CC(O)CC(=O)O (stereo not drawn),Potency,[1],inactive
same,Potency,[2],inactive
Cc1nc(NS(=O)(=O)c2ccc(N)cc2)nc(C)c1Br,Potency,[1],inactive
same,Potency,[2],inactive
O=C1[O][Bi][O]c2ccccc21,outcome,[1],inactive [at 0.4 µM]
same,outcome,[2],inactive [at 0.409 µM]
O=C(OCc1ccccc1)c1cccnc1,Potency,[1],inactive
same,Potency,[2],inactive
